# From PubChem BioAssay AID1332 (Southern Research Institute, 2008)
# Out of some 1,100 compounds screened, about 170 (15%) were called active. The rule behind the calls is not given here. The list is a sample of the results.
# Experiment: Confirmatory growth inhibition assay, mycobacterium tuberculosis h37rv, with cytotoxicity (AID 1332);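 for CC50: Vero cells exposed to compounds for 72 hours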;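 for IC50: bacteria incubated 7 days before adding Alamar blue readout reagent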
# Conditions: M. tuberculosis H37Rv growth inhibition; CC50: measured here: Vero cell cytotoxicity; IC50: measured here: IC50 H37Rv replicates
SMILES,IC50 [µg/mL],outcome,CC50 [µg/mL]
CCC(=O)OC1(C(=O)CCl)[C@@H](C)C[C@H]2[C@@H]3CCC4=CC(=O)C=C[C@]4(C)[C@@]3(F)[C@@H](O)C[C@@]21C (some centres undefined),> 20,inactive,–
C=C1[C@@H](O)[C@]23C[C@@H]1[C@@H](O)C[C@H]2[C@@]12C4[C@@H]3C[C@@H]1[C@@](C)(CC[C@@H]2O)CN4CC,> 20,inactive,–
C[C@H]1c2cccc(O)c2C(O)=C2C(=O)C3(O)C(O)=C(C(N)=O)C(=O)[C@@H](N(C)C)[C@@H]3[C@@H](O)[C@@H]21 (some centres undefined),2.44,active,–
Cc1[nH]ccc2c1[nH]c1cc(=O)ccc12,> 20,inactive,> 6
CCOC(=O)[C@H](CCc1ccccc1)N[C@@H](C)C(=O)N1C(C(=O)O)C[C@@H]2CCC[C@@H]21 (some centres undefined),> 20,inactive,–
CC[C@@H](C(=O)[C@@H](C)[C@@H](O)[C@H](C)CCc1ccc(C)c(O)c1C(=O)O)[C@H]1O[C@](CC)([C@H]2CC[C@](O)(CC)[C@H](C)O2)C[C@@H]1C,6.19,active,> 6
CC(=O)N[C@@H](CC(=O)O)C(=O)O,> 20,inactive,–
C[C@]12CC[C@@H]3c4ccc(O)cc4CC[C@H]3[C@@H]1C[C@@H](O)[C@@H]2O,> 20,inactive,–
CNCCCC1c2ccccc2C=Cc2ccccc21,17.4,active,> 6
COC(=O)[C@H]1[C@H]2C[C@@H]3c4[nH]c5cc(OC)ccc5c4CCN3C[C@H]2C[C@@H](OC(=O)c2cc(OC)c(OC)c(OC)c2)[C@@H]1OC,2.32,active,–
O=c1[nH]c(=O)n([C@H]2CC(O)[C@@H](CO)O2)cc1I (some centres undefined),> 20,inactive,–
O=C(O)C1CCCNC1 (centres undefined),> 20,inactive,–
COc1cnc(NS(=O)(=O)c2ccc(N)cc2)nc1,> 20,inactive,–
C[N+]1(C)C[C@@H](O)C[C@H]1C(=O)[O-],> 20,inactive,–
C[C@@H]1NC(=O)NC1=O,> 20,inactive,–
CCC(=O)OCC(=O)[C@@]1(OC(=O)CC)[C@@H](C)C[C@H]2[C@@H]3CCC4=CC(=O)C=C[C@]4(C)[C@@]3(Cl)[C@@H](O)C[C@@]21C,> 20,inactive,–
CCCNC(C)C(=O)Nc1c(C)csc1C(=O)OC (centres undefined),> 20,inactive,–
O=c1cc(-c2ccc(O)cc2)oc2c(C3O[C@H](CO)[C@@H](O)[C@H](O)[C@H]3O)c(O)cc(O)c12 (some centres undefined),> 20,inactive,–
CCc1cccc(CC)c1NC(=O)CN(CC(=O)O)CC(=O)O,> 20,inactive,–
Cn1cnc([N+](=O)[O-])c1Sc1ncnc2nc[nH]c12,13.1,active,> 6
CC1(C)S[C@@H]2[C@H](NC(=O)C(C(=O)O)c3ccsc3)C(=O)N2[C@H]1C(=O)O (some centres undefined),> 20,inactive,–
C=C(C)[C@@H]1C2C(=O)O[C@H]1[C@H]1OC(=O)[C@@]34OC3C[C@]2(O)[C@@]14C (some centres undefined),> 20,inactive,–
CCCCC1(COC(=O)CCC(=O)O)C(=O)N(c2ccccc2)N(c2ccccc2)C1=O,> 20,inactive,–
Cc1onc(-c2ccccc2Cl)c1C(=O)N[C@@H]1C(=O)N2[C@@H]1SC(C)(C)[C@@H]2C(=O)O,> 20,inactive,–
COc1cc(N)c(Cl)cc1C(=O)N[C@H]1CCN(CCCOc2ccc(F)cc2)C[C@H]1OC,9.3,active,–
CC(=O)N(CC(O)CN(C(C)=O)c1c(I)c(C(=O)NCC(O)CO)c(I)c(C(=O)NCC(O)CO)c1I)c1c(I)c(C(=O)NCC(O)CO)c(I)c(C(=O)NCC(O)CO)c1I (centres undefined),> 20,inactive,–
CC(C)n1c(/C=C/[C@H](O)C[C@H](O)CC(=O)O)c(-c2ccc(F)cc2)c2ccccc21,> 20,inactive,0.354

SMILES,IC50 [µg/mL],outcome,CC50 [µg/mL]
CN1CCC(=C2c3ccccc3CC(=O)c3sccc32)CC1,> 20,inactive,–
CCC[C@@H]1C[C@@H](C(=O)N[C@@H]([C@H]2O[C@H](SC)[C@H](O)[C@@H](O)[C@@H]2O)[C@@H](C)O)N(C)C1,11.6,active,–
Cn1cc[nH]c1=S,> 20,inactive,–
O=C(OCC(O)CO)c1ccccc1Nc1ccnc2cc(Cl)ccc12 (centres undefined),> 20,inactive,–
CO[C@H]1C[C@H](O[C@H]2[C@H](C)[C@@H](O[C@@H]3O[C@H](C)C[C@H](N(C)C)[C@H]3OC(C)=O)[C@@H](C)C[C@@]3(CO3)C(=O)[C@H](C)[C@@H](OC(C)=O)[C@@H](C)[C@@H](C)OC(=O)[C@@H]2C)O[C@@H](C)[C@@H]1OC(C)=O,> 20,inactive,–
Nc1ccc(S(N)(=O)=O)cc1,> 20,inactive,–
C[C@@H]1O[C@@H](O[C@H]2[C@H](Oc3cc(O)c4c(c3)O[C@H](c3ccc(O)cc3)CC4=O)O[C@H](CO)[C@@H](O)[C@@H]2O)[C@H](O)[C@H](O)[C@H]1O,> 20,inactive,–
COC(=O)C1=CO[C@@H](C)[C@H]2CN3CCc4c([nH]c5ccccc45)[C@@H]3C[C@H]12,> 20,inactive,–
CCCC(=O)Nc1ccc(OCC(O)CNC(C)C)c(C(C)=O)c1 (centres undefined),> 20,inactive,–
CN(C)CCOC(c1ccc(Cl)cc1)c1ccccn1 (centres undefined),> 20,inactive,–
COc1ccc2cc3[n+](cc2c1OC)CCc1cc2c(cc1-3)OCO2,> 20,inactive,–
COc1ccc2cc1Oc1ccc(cc1)C[C@H]1c3cc(c(OC)cc3CCN1C)Oc1c(OC)c(OC)cc3c1[C@H](C2)N(C)CC3,> 20,inactive,> 6
CC[C@H]1OC(=O)[C@H](C)[C@@H](O[C@H]2C[C@@](C)(OC)[C@@H](O)[C@H](C)O2)[C@H](C)[C@@H](O[C@@H]2O[C@H](C)C[C@H](N(C)C)[C@H]2O)[C@](C)(O)C[C@@H](C)[C@@H]2N[C@@H](COCCOC)O[C@H]([C@H]2C)[C@]1(C)O,1.33,active,–
C/C=C(\C)C(=O)O[C@H]1[C@H](OC(C)=O)[C@@]2(CO)C(CC1(C)C)C1=CC[C@@H]3[C@@]4(C)CC[C@H](O[C@@H]5O[C@H](C(=O)O)[C@@H](O[C@@H]6O[C@H](CO)[C@@H](O)[C@H](O)[C@H]6O)[C@H](O)[C@H]5O[C@@H]5O[C@H](CO)[C@@H](O)[C@H](O)[C@H]5O)[C@](C)(CO)C4CC[C@@]3(C)[C@]1(C)C[C@H]2O (some centres undefined),> 20,inactive,–
COc1ccc2c3c([nH]c2c1)[C@H]1C[C@H]2[C@H](C[C@@H](O)[C@H](OC)[C@H]2C(=O)O)CN1CC3,> 20,inactive,–
CC1=CC(=O)C2=C(C)C[C@H](O)[C@@H]3[C@H](OC(=O)[C@H]3C)[C@@H]12,> 20,inactive,–
COC(=O)[C@H]1[C@H]2C[C@H]3c4[nH]c5ccccc5c4CCN3C[C@@H]2CC[C@@H]1O,> 20,inactive,–
CC(=O)[C@H]1CC[C@H]2[C@@H]3C=CC4=CC(=O)CC[C@@]4(C)[C@@H]3CC[C@]12C,> 20,inactive,–
O=C(O)C1(O)C[C@H](O)C(O)[C@@H](O)C1 (some centres undefined),> 20,inactive,–
COC(=O)[C@H]1[C@H]2C[C@H]3c4[nH]c5ccccc5c4CCN3C[C@H]2CC[C@@H]1O,> 20,inactive,–
CC[C@H]1CN2CCc3cc(OC)c(OC)cc3[C@@H]2C[C@@H]1C[C@H]1NCCc2cc(O)c(OC)cc21,> 20,inactive,< 0.023
CN1C[C@H](C(=O)N[C@]2(C)O[C@@]3(O)[C@@H]4CCCN4C(=O)[C@H](Cc4ccccc4)N3C2=O)CC2c3cccc4[nH]cc(c34)C[C@H]21 (some centres undefined),> 20,inactive,–
CN1CCC(=C2c3ccccc3C=Cc3ccccc32)CC1,> 18.3,active,> 6
COc1cc(N)c(Cl)cc1C(=O)NC1CCN(Cc2ccccc2)CC1,> 20,inactive,–
CCCCOc1ccc(OCCCN2CCOCC2)cc1,> 20,inactive,–
COC1=CC(=O)C[C@@H](C)[C@]12Oc1c(Cl)c(OC)cc(OC)c1C2=O,> 20,inactive,> 6
CN1CCC(=C2c3ccccc3CCc3sccc32)CC1,> 20,inactive,> 6

SMILES,IC50 [µg/mL],outcome,CC50 [µg/mL]
CCCCOc1cc(C(=O)NCCN(CC)CC)c2ccccc2n1,> 20,inactive,–
C[C@H]1O[C@@H](OC2CC[C@]3(C=O)[C@H]4CC[C@]5(C)[C@@H](C6=CC(=O)OC6)CC[C@]5(O)[C@@H]4CC[C@]3(O)C2)C[C@H](O)[C@@H]1O (some centres undefined),> 20,inactive,2.54
CCOc1ccc(Cc2nccc3cc(OCC)c(OCC)cc23)cc1OCC,> 20,inactive,> 6
C#C[C@]1(OC(C)=O)CC[C@H]2[C@@H]3CCC4=C[C@@H](OC(C)=O)CC[C@@H]4[C@H]3CC[C@@]21C,> 20,inactive,–
CNCC(O)C(O)C(O)C(O)CO (centres undefined),> 20,inactive,–
NC[C@@H]1O[C@H](O[C@H]2[C@@H](O)[C@H](O[C@@H]3[C@@H](O)[C@H](N)C[C@H](N)[C@H]3OC3O[C@H](CO)[C@@H](O)[C@H](O)[C@H]3N)O[C@@H]2CO)[C@H](N)[C@@H](O)[C@@H]1O (some centres undefined),19.8,active,–
CN(C)[C@@H]1C(=O)C(C(N)=O)=C(O)[C@@]2(O)C(=O)C3=C(O)c4c(O)ccc(Cl)c4[C@@](C)(O)C3C[C@@H]12 (some centres undefined),13.2,active,–
Cc1cc2c(cc1S(N)(=O)=O)S(=O)(=O)CCC2,> 20,inactive,–
CC(C)NC[C@@H](O)COc1cccc2ccccc12,> 20,inactive,–
CN1C(CC(O)c2ccccc2)CCCC1CC(O)c1ccccc1 (centres undefined),> 20,inactive,–
Clc1ccc(C(OCCN2CCCCC2)c2ccccc2)cc1 (centres undefined),> 20,inactive,> 6
CC(C(=O)O)c1ccc(N2Cc3ccccc3C2=O)cc1 (centres undefined),> 20,inactive,–
COc1ccc2c(c1)N(C[C@H](C)CN(C)C)c1ccccc1S2,> 20,inactive,> 6
CCC(=O)OCC(=O)C1(OC(=O)CC)[C@H](C)C[C@H]2[C@H]3[C@H]([C@@H](O)C[C@@]21C)[C@@]1(C)C=CC(=O)C=C1C[C@H]3Cl (some centres undefined),> 20,inactive,–
NC(=O)c1ccc[n+]([C@@H]2O[C@H](COP(=O)([O-])OP(=O)(O)OC[C@H]3O[C@@H](n4cnc5c(N)ncnc54)[C@H](O)[C@@H]3O)[C@@H](O)[C@H]2O)c1,> 20,inactive,–
NC(N)=NC(N)=NCCc1ccccc1,> 20,inactive,–
COc1ccc(C(=O)c2ccccc2O)c(O)c1,> 20,inactive,–
O=C(O)CCC(=O)Nc1ccc(S(=O)(=O)Nc2nccs2)cc1,> 20,inactive,–
CCCc1cc(=O)[nH]c(=S)[nH]1,> 20,inactive,–
NC(N)=NS(=O)(=O)c1ccc(N)cc1,> 20,inactive,–
COC(=O)[C@@H]1[C@H]2C[C@H]3c4[nH]c5ccccc5c4CCN3C[C@@H]2CC[C@@H]1O,> 20,inactive,–
NCc1ccccc1CC(=O)N[C@@H]1C(=O)N2C(C(=O)O)=C(CSc3nnnn3CC(=O)O)CS[C@H]12,13.8,active,–
CCCOc1cc(N)ccc1C(=O)OCCN(CC)CC,> 20,inactive,–
COc1cc(/C=C/C(=O)N2CCC=CC2=O)cc(OC)c1OC,11.4,active,1.53
O=C1C(=O)c2ccccc2C(O)=C1C1CCC(c2ccc(Cl)cc2)CC1 (centres undefined),10.1,active,> 6
